In the library only some 0.68% were active in any assay of this set; here they are far more common.
Mtb betalactam: beta-lactam sensitization of Mtb H37Rv, H37Rv; inhibition, % at 25 µM; M. tuberculosis H37Rv growth with meropenem, percent inhibition; AID 434955, 2010; hit rate 0.27% among 330,000; call rule not given here;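 note: growth measured after seven days incubation then overnight dye step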
Sa ugtP lethal: growth inhibition of ugtP-null S. aureus, primary screen, RN4220 ugtP deletion, OD600; 16 h; growth inhibition, % (no concentration beside the values); hit rate 0.54% among 330,000; AID 1259309, 2017; in the data active = growth inhibition above about 68%
Sa RN4220 lethal: growth inhibition of S. aureus RN4220, primary screen, OD600; 16 h; inhibition, % (concentration not given with the values); hit rate 0.33% among 330,000; in the data active = inhibition above about 85%
Rv3671c inh: Rv3671c serine protease inhibitors, primary screen, biochemical, fluorescence polarization, M. tuberculosis H37Rv | inhibition, % at 5.96 µM | P9WHR9 | hit rate 0.048% among 320,000; in the data active = inhibition above about 38%;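 note: extracellular domain of Rv3671c used as enzyme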
UGM FP inh: M. tuberculosis UGM enzyme inhibitors, primary screen, biochemical, fluorescence polarization, single point; hit rate 0.06% among 320,000; purified UGM, fluorescence polarization probe displacement; UDP-galactopyranose mutase (Mycobacterium tuberculosis (strain ATCC 25618 / H37Rv)), …; inhibition, % at 10 µM; AID 504406, 2011; in the data active = inhibition above about 10%, passing the limit was not always enough
Target sequence (P9WIQ1 whole entry, looked up): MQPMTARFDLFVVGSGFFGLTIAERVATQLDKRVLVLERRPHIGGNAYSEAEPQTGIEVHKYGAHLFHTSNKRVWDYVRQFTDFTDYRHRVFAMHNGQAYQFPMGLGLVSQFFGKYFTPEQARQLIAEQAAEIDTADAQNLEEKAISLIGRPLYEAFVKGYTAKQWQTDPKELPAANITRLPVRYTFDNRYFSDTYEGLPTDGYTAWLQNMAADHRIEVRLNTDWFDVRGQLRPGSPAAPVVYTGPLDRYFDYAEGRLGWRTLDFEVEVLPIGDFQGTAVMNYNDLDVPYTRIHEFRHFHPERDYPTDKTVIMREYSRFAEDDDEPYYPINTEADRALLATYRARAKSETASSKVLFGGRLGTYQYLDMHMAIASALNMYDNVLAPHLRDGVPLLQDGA
Mtb hypoxia inh: PubChem AID 1159583; M. tuberculosis hypoxia-regulated fluorescent reporter, fluorescence; fluorescence inhibition, % (test concentration not listed); hit rate 0.1% among 300,000; in the data active = fluorescence inhibition mostly above about 23%, no sharp cut-off; inactive = mostly below about 17%
Hits are given with their value; - = inactive; . = no result shown.

SMILES	Mtb betalactam	Sa ugtP lethal	Sa RN4220 lethal	Rv3671c inh	UGM FP inh	Mtb hypoxia inh
CCOc1ccc(NS(=O)(=O)c2cc(NC(=O)c3ccc(C)cc3)ccc2Cl)cc1	-	85	-	-	-	-
O=C(CSc1nc2ccccc2[nH]1)NN=C/C=C/c1ccccc1[N+](=O)[O-]	.	97.3	98.2	.	.	-
CCCCCc1ccc(OCCCC[n+]2ccc(C)cc2)c(CCCCC)c1	-	100	99	-	-	.
CCCCCCC(=O)NNC(=O)c1c(O)c2ccccc2n(CCC)c1=O	-	-	-	-	-	-
O=c1oc2cc(Oc3c([N+](=O)[O-])cc(C(F)(F)F)cc3[N+](=O)[O-])ccc2c2c1CCCC2	-	94	-	-	-	-
CCCCOc1ccc2c(c1)C(=O)c1cc(O)ccc1-2	-	92.2	-	-	-	-
CC[C@@H](C)[C@@H]1CN([C@@H](CN2CCC[C@H]2CN2C(N)=NC[C@H]2C(C)C)C(C)C)C(=N)N1CCc1ccc(Cl)c(Cl)c1	-	101	101	-	.	.
CC(C)C[C@@H]1CN=C(N)N1C[C@@H]1CCCN1C[C@@H](C(C)C)N1C[C@@H](Cc2ccccc2)N(CCCC2CCCC2)C1=N	-	101	101	-	.	.
CCOC1OC(C(=O)N2CCN(Cc3ccccc3)CC2)=CC(c2coc3ccccc3c2=O)C1CCCO (stereo not given)	.	-	-	.	.	-
CCCCCCn1c(=O)c(C(=O)Nc2ncccc2C)c(O)c2ccccc21	-	88.6	-	-	-	.
CCOC(=O)C(NC(=O)Nc1ccc(F)cc1F)(Oc1ccc(F)cc1)C(F)(F)F (stereo not given)	-	-	84.7	-	-	-
CC1(C)c2[nH]c3ccccc3c2CC2C(=O)N(Cc3ccccc3Cl)C(=O)N21 (stereo not given)	.	-	-	.	.	-
CC(C)C1O/C(=N/C(=O)Nc2ccc(Cl)c(Cl)c2)NC1=O (stereo not given)	-	99.9	100.0	-	-	-
Cn1c(SCC(=O)NN=C/C=C/c2ccccc2[N+](=O)[O-])nc2ccccc21	.	-	-	.	.	-
Cc1ccc(C2(c3ccc(C)cc3)CC2C(=O)Nc2ccc([N+](=O)[O-])cc2O)cc1 (stereo not given)	-	100	101	-	-	-
C/C(=N/NC(=O)c1ccncc1)c1cc2ccc(O)cc2oc1=O	-	.	.	-	42	.
CC1CCc2cc(F)cc3c(=O)c(C(=O)O)cn1c23 (stereo not given)	-	99	97	-	-	-
CCOC(=O)c1c(C)sc2c1N(C(=O)CCl)c1cc(Cl)ccc1S2	-	93	-	-	-	.
Cc1ccc(/C=C/C(=O)c2ccc([N+](=O)[O-])o2)cc1	-	.	.	-	-	.
Cc1cccc(-c2cc(=O)c(C(=O)O)cn2-c2ccc(F)cc2F)c1	-	-	-	-	-	-
Cc1nc2cc(C(=O)OCC(=O)Nc3cccc(Cl)c3)ccc2n1-c1ccccc1	-	99	-	-	-	-
COc1ccc(F)cc1C1=CC(=O)CC(c2ccc3c(c2)OCO3)C1 (stereo not given)	.	-	-	.	.	-
CCn1cc(C(=O)O)c(=O)c2cnc(N3CCN(C(=S)NC(=O)c4ccc(Cl)cc4Cl)CC3)nc21	-	-	-	-	-	-
OC(CNCC(c1ccc(Cl)cc1Cl)c1c[nH]c2ccccc12)c1ccccc1 (stereo not given)	-	96.8	99.7	-	-	-
CN(C)C=Cc1onc(-c2c(F)cccc2Cl)c1C#N	.	-	-	.	.	-
SMILES	Mtb betalactam	Sa ugtP lethal	Sa RN4220 lethal	Rv3671c inh	UGM FP inh	Mtb hypoxia inh
O=C(Cn1sc2ccccc2c1=O)NC12CC3CC(CC(C3)C1)C2	-	100.6	105.9	-	-	.
O=C(Nc1ccc([N+](=O)[O-])cc1)Nc1nc(-c2ccc(Cl)s2)cs1	-	97.4	97.1	-	-	-
COc1ccc(/C=C/C(=O)OCC(=O)NC2CCCCC2C)c(OC)c1 (stereo not given)	-	87	-	-	-	-
CC(C)(C)C1C=C(C(=O)N2CCN(Cc3ccc4c(c3)OCO4)CC2)OC(OCc2ccc(CO)cc2)C1 (stereo not given)	.	-	-	.	.	-
CC(C)Cn1c(=O)c(C(=O)Nc2ccncc2)c(O)c2ccccc21	-	-	-	-	-	42.1
COc1ccc(NS(=O)(=O)c2ccc(N3CCOCC3)c(N)c2)cc1	-	-	-	-	-	28.5
CC(=O)NC(=Cc1ccccc1)c1ccccc1	.	-	-	.	.	-
C#CCOCCOCCOCCNc1nc(N2CCOCC2)nc(N2CCN(C(=O)C(Cc3ccc(O)cc3)n3cc(CCO)nn3)CC2)n1 (stereo not given)	.	-	-	.	.	-
CC(C)(C)OC(=O)NC(C(=O)OC(C)(C)C)c1ccc2ccccc2c1 (stereo not given)	.	-	-	.	.	-
COc1ccc(C=C2C(=O)N=C3SCCN23)cc1	.	-	-	.	.	-
CC(C)Cn1c(=O)c(C(=O)Nc2cnccn2)c(O)c2ccccc21	-	-	-	-	-	-
COc1cc(C=CC(=O)c2ccc([N+](=O)[O-])o2)ccc1O	.	99	-	.	.	.
CCOC(=O)c1cnc2ccc(Cl)cc2c1NCCN(C)C	-	-	-	-	20	.
OC(CNCc1ccccc1)c1ccc(Cl)cc1 (stereo not given)	.	-	-	.	.	-
CCC(C)Cc1cn(C(CCCN=C(N)N)C(=O)NCCCCCCCCCCC(=O)N2CCNCC2)nn1 (stereo not given)	.	-	-	.	.	-
CCC1OC(=O)C(C)C(OC2C[C@@](C)(OC)C(O)C(C)O2)C(C)C(OC2OC(C)CC(N(C)C)C2O)[C@](C)(O)CC(C)C(=NOCOCCOC)C(C)C(O)[C@]1(C)O (stereo not given in full)	.	100.1	99.8	.	.	.
CN1CCc2nc3sc(C(=O)NC(C)(C)C)c(N)c3cc2C1	-	-	-	-	-	-
CC1CN(C(C)CO)C(=O)c2cc(NS(=O)(=O)c3cn(C)cn3)ccc2OC1CN(C)C(=O)Nc1ccc(C(F)(F)F)cc1 (stereo not given)	.	-	-	.	.	-
O=S(=O)(N=C(Sc1ccc(Cl)cc1)c1ccccc1)c1ccccc1	.	92	-	.	.	-
CC(C)(C)OC(=O)NC(C(=O)OC(C)(C)C)c1ccccc1 (stereo not given)	.	-	-	.	.	-
C[C@]12CCC3c4ccc(O)cc4CCC3C1CC(O)C2OC1OC(C(=O)O)C(O)C(O)C1O (stereo not given in full)	.	-	-	.	.	-
Cc1ccc(C(C)C)c(OCC(=O)c2c(O)c3ccccc3oc2=O)c1	-	86	86	-	-	-
Cc1ccc(/C=C(\C#N)C(=O)Nc2c(C)cccc2C)s1	-	-	-	-	-	-
CC(=O)OC1CC2CCC3C(CC[C@@]4(C)C3CC([N+]3(C)CCCCC3)C4OC(C)=O)[C@@]2(C)CC1[N+]1(C)CCCCC1 (stereo not given in full)	.	-	-	.	.	-
CCCCCn1c(=O)c(C(=O)Nc2cnccn2)c(O)c2ccccc21	.	99.4	-	-	-	.
COc1ccc(NC(=O)C(=Cc2ccc(OS(=O)(=O)c3ccc(C)cc3)cc2)NC(=O)c2ccccc2)cc1	.	-	-	.	.	-
O=C(Nc1ccc(Cl)c(Cl)c1)c1ccc(Cl)c(Cl)c1	-	.	.	-	-	.
COC(=O)Cn1c(=NC(=O)c2ccc([N+](=O)[O-])s2)sc2cc(Br)ccc21	-	96.6	99.3	-	-	-

Source: PubChem BioAssay
